Consider 101 compounds from PubChem BioAssay AID1626 (SRMLSC, 2009).

In general, inhibition refers to the change of the read-out against control, counted positive when it falls.

Screen size: about 220,000 compounds; about 2,000 (0.91%) were called active. Not shown: some 2% with an inconclusive outcome. A selection follows. Entries with a potency or affinity are not part of this list. Values without a mark were called inactive. Cut-off read from the data, not from the text of the source: inconclusive = inhibition above about 80% without an active follow-up result; inactive = below that; test concentration not stated here.

This experiment is described as follows: M. tuberculosis H37Rv growth inhibitors, H37Rv strain (AID 1626).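 Note: bacteria incubated seven days before Alamar blue readout; 0% = bacteria only wells and 100% = bacteria with antibiotic wells.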 Conditions: stronger effect = higher value, concentration not given here.
For the compound `COc1ccc(C2C(C(=O)O)c3ccccc3C(=O)N2Cc2ccco2)cc1` (stereo unspecified), the inhibition was -9.26%. For `O=C(CCOc1ccccc1)Nc1ccccc1` the value was 7.71%. For `COC(=O)c1ccc(NC(=O)CCOc2ccccc2)cc1` the value was 23.7%; for `CC(=O)Nc1ccc(NC(=O)Oc2ccccc2)cc1`, -9.97%; for `CCOC(=O)Nc1ccc(Oc2ccccc2)cc1`, 8.39%. To `COC(=O)c1ccc(NC(=O)NS(=O)(=O)c2ccc(C)cc2)cc1` belongs 55.9%; to `CCOC(=O)Nc1cccc(Nc2ccccc2)c1`, 3.05%; to `CC(=O)c1ccc(NC(=O)Oc2ccccc2)cc1`, -7.64%.

`CCOC(=O)c1ccc(NC(=O)Nc2ccc(S(N)(=O)=O)cc2)cc1`: the inhibition was -7.07%. In the case of `CC(C)c1ccccc1NC(=O)COc1ccc2c(=O)c(Oc3ccc4ccccc4c3)coc2c1`, the inhibition was 5.82%. For `COC(=O)c1cc(NS(=O)(=O)c2cccc(Cl)c2)ccc1N1CCOCC1` the value was 3.2%; for `O=C(CN(CC1CCCO1)C(=O)CCC(=O)Nc1nccs1)NCc1ccccc1` (stereo unspecified), -3.47%. For `COc1ccccc1N(C)S(=O)(=O)c1ccc(C(=O)OCC(=O)N2CCCCCC2)cc1` the value was 9.09%; for `CC1=NN(C(C#N)c2cccc([N+](=O)[O-])c2)C(C)(C)C1` (stereo unspecified), -1.89%; for `CCOC(=O)c1ccc(NC(=O)CN(C)S(=O)(=O)c2ccc(OC)cc2)cc1`, -10.7%. To `CC(=O)Nc1ccc(NC(=O)CCSCCc2ccccn2)cc1` belongs -0.22%; to `Cc1ccc(OCCCC(=O)Nc2ccc(Br)cc2)cc1`, -4.3%. As to `COc1ccc(NC(=O)CCOc2ccccc2)cc1`, the inhibition is 70.1%. For `Cc1ccc(OCCC(=O)Nc2ccc(F)c(F)c2)cc1`, the inhibition is -1.46%. Turning to `Cc1ccc(NC(=O)CCSCCc2ccccn2)cc1`, the inhibition is 71.6%. To `O=C(CN1CC(=O)Nc2ccccc21)Nc1ccc(F)c(F)c1` belongs 0.62%. With `COc1ccc(CCNC(=O)CSc2cccc3cccnc23)cc1OC`, the inhibition was 3.55%. For `CCC(C)NC(=O)c1ccccc1SC` (stereo unspecified) the value was 9.14%. To `CCN(Cc1cc(=O)[nH]c2ccccc12)C(=O)c1ccc(C)cc1` belongs -2.96%; to `COc1ccc(C(=O)NC(=S)Nc2ccc(CN3CCCCC3)cc2)cc1Cl`, 7.56%; to `COC(=O)c1c(C)oc2ccc(NS(=O)(=O)c3cccs3)cc12`, 2.07%. For `Cc1oc2ccc(OS(C)(=O)=O)cc2c1C(=O)OC(C)C` the value was -0.97%; for `CCOC(=O)c1c(C)oc2ccc(OCC(N)=O)cc12`, 8.61%; for `COC(=O)c1c(C)oc2ccc(OC(=O)N3CCOCC3)cc12`, -6.17%. Regarding `Cc1oc2ccc(OC(=O)N(C)C)cc2c1C(=O)OC(C)C`, the inhibition is -7.47%. For `CCOC(=O)c1c(C)oc2ccc(OS(C)(=O)=O)cc12` the value was 0.04%; for `COC(=O)c1ccc(CSc2nc3c(cnn3-c3ccc(C)cc3)c(=O)[nH]2)o1`, -0.23%.

`CC1(C)C(=O)Nc2ccccc2N1C(=O)COc1ncnc2ccccc12`: the inhibition was 4.16%. For `O=C(C[n+]1ccc(/C=N/O)cc1)NCc1ccccc1` the value was -12.5%; for `COc1cc(CCNc2ccc3nnc(-c4ccccc4)n3n2)cc(OC)c1OC`, 10.3%; for `O/N=C1\CCCCc2ccccc21`, -4.26%.

Turning to `CC12CCC(C(=O)N3CCN(C(c4ccccc4)c4ccccc4)CC3)(OC1=O)C2(C)C` (stereo unspecified), the inhibition was 1.93%. For `CC(Nc1nc(-c2ccc(Cl)cc2)cs1)c1nc2cc(Cl)c(N3CCCCC3)cc2n1CCOCCO` (stereo unspecified) the value was 44.5%; for `COc1ccc(-c2csc(NC(C)c3nc4cc(Cl)c(Cl)cc4n3CCCO)n2)cc1` (stereo unspecified), 5.27%. For `CC(Nc1nc(-c2ccc(F)cc2)cs1)c1nc2cc(Cl)c(N3CCCCC3)cc2n1CCOCCO` (stereo unspecified) the value was 19.6%; for `CC(Nc1nc(-c2ccc(F)cc2)cs1)c1nc2cc(Cl)c(N3CCCCC3)cc2n1CCCO` (stereo unspecified), 78%. For `Cc1ccc(NC(=O)c2cc(NC(=O)C3CC=CCC3C(=O)O)ccc2N2CCOCC2)cc1Cl` (stereo unspecified) the value was -6.7%. Regarding `CCn1c(CNC(=O)c2ccccc2)nc2ccccc21`, the inhibition was -6.06%. For `O=C(Nc1nc2ccccc2n1CCN1CCCC1)c1ccc(Cl)cc1` the value was 58.7%. To `Cn1c(NC(=O)c2cccc(Cn3cc(Cl)cn3)c2)nc2ccccc21` belongs 84.7%; to `CC(C)NC(=O)c1cccc(Cn2cc(Cl)cn2)c1`, -2.76%; to `CC(=O)Nc1nc2ccccc2n1CCN1CCOCC1`, -6.15%. As to `CCN(CC)CCn1c(NC(=O)c2ccc(Cl)cc2)nc2ccccc21`, the inhibition is 57.6%. For `CCn1c(NC(C)=O)nc2ccccc21` the value was 2.94%; for `CN(C)CCn1c(NC(=O)c2ccc(Cl)cc2)nc2ccccc21`, 65.2%. To `Cc1c(C(=O)N/N=C/c2ccc(N3CCOCC3)cc2)nc2ccccn12` belongs 3.49%; to `CC(c1ccccc1)c1nnc(NC(=O)c2ccc3c(c2)OCO3)s1` (stereo unspecified), 6.54%. To `O=C(OCCN1C(=O)c2ccccc2C1=O)C1CCN(S(=O)(=O)c2cccs2)CC1` belongs -5.04%; to `CCCCNC(=O)N1CCN(C/C=C/c2ccccc2)CC1`, 5.68%; to `O=C(c1ccc(C(F)(F)F)cc1)N1CCCCC1`, -0.08%. `Fc1cccc(NC(=S)NCc2cccnc2)c1`: the inhibition is 21.1%.

Consider `O=c1c2cc(-c3ccccc3)sc2nc2n1N=C(c1ccccc1)CS2`, for which the inhibition is 10.6%. To `CCCCN(CCCC)Cc1cc2ccccc2c2c1COC2` belongs 4.07%. For `CCCn1c(NC(=S)Nc2ccccc2)nc2ccccc21` the value was 7.73%; for `CCCn1c(Nc2nc3ccccc3n2C)nc2ccccc21`, 2.56%; for `CCCn1c(NCCO)nc2ccccc21`, -2.95%. For `CCn1c(CCCNC(=O)c2cccs2)nc2ccccc21` the value was -2.25%; for `CCn1c(C(C)NC(=O)c2cccs2)nc2ccccc21` (stereo unspecified), 2.83%; for `CCCn1c(Nc2ccccc2C)nc2ccccc21`, -8.39%.

Consider `CCCn1c(CNC(=O)c2ccccc2)nc2ccccc21`, for which the inhibition is -0.92%. For `CCCn1c(C(C)NC(=O)c2ccccc2)nc2ccccc21` (stereo unspecified) the value was 0.32%; for `Cc1onc(-c2ccccc2Cl)c1C(=O)N1C=CC(C(F)(F)Cl)=NCC1`, 1.09%. For `O=C(NCc1ccc(Cl)cc1)c1cc(-c2cccs2)on1` the value was -1.76%. To `Cc1cccc(SCC(=O)Nc2ccccc2[N+](=O)[O-])c1` belongs 7.5%; to `COc1ccc(N=C2S/C(=C\c3ccc(OCC(=O)O)cc3)C(=O)N2CCc2c[nH]c3ccccc23)cc1`, -4.37%; to `Cc1ccc(C)c(CN2C(=O)COc3ccc(C(=O)c4ccccc4C(=O)O)cc32)c1`, 15.8%. `CCN(CC)S(=O)(=O)c1cccc(NC(=O)COC(=O)CNC(=O)c2cccc(F)c2)c1`: the inhibition is -4.29%. To `Cc1ccccc1NS(=O)(=O)c1cc(C(=O)NCc2ccco2)ccc1C` belongs -1.94%.

`COc1cc(NC(=O)CSc2nnc(C)s2)cc(OC)c1OC`: the inhibition is 0.33%. As to `CCn1cc(Cl)c(C(=O)Nc2nc3ccccc3n2CCN2CCCCC2)n1`, the inhibition was 3.91%. For `CCn1c(NC(=O)Nc2ccccc2OC)nc2ccccc21` the value was 81.5%; for `Cc1ccc(-c2nc(C(F)(F)F)cc(=O)[nH]2)cc1`, -0.92%; for `CCOC(=O)c1c(NC(=O)c2nn(CC)cc2Br)c(C#N)cn1-c1ccccc1`, -6%. For `CCOC(=O)N1CCC(N2CCCC(C(=O)c3cccc(OC)c3)C2)CC1` (stereo unspecified) the value was 0.16%.

On to `CCn1ccnc1CN1CCCC(C(=O)c2ccc(OC)cc2OC)C1` (stereo unspecified), for which the inhibition is -1.43%.

As to `COc1ccc(O)c(CN2CCCC(C(=O)c3ccccc3SC)C2)c1` (stereo unspecified), the inhibition is -3.14%. Turning to `COc1ccc(OC)c(CN2CCCC(C(=O)c3ccccc3SC)C2)c1` (stereo unspecified), the inhibition is 5%. As to `CCOC(=O)N1CCC(N2CCCC(C(=O)c3cc(C)c(OC)c(C)c3)C2)CC1` (stereo unspecified), the inhibition was -0.88%. For `CC(C)Oc1cccc(C(=O)C2CCCN(Cc3ccon3)C2)c1` (stereo unspecified) the value was 5.09%; for `CCn1ccnc1CN1CCCC(C(=O)c2cc(C)c(OC)c(C)c2)C1` (stereo unspecified), 9.37%. Turning to `Cc1ncc(CN2CCCC(C(=O)c3cccc(OC(C)C)c3)C2)s1` (stereo unspecified), the inhibition is -0.24%. For the compound `c1ccc(-c2cnc(SCCN3CCOCC3)n2CC2CCCO2)cc1` (stereo unspecified), the inhibition was 4.09%.

For `CCN(CC)C(=O)C(=O)c1cccn1-c1c(Cl)cccc1C#N`, the inhibition was -1.07%.

Turning to `NC(=O)c1cn(-c2ccccc2)nc1-c1cccnc1`, the inhibition was -9.42%. For `CC1CC(=O)N(CC(=O)NCc2ccco2)c2ccccc2S1` (stereo unspecified) the value was -7.83%; for `O=C(CCc1nnc(CCc2c[nH]c3ccccc23)o1)NC1CCC1`, -2.04%. As to `COc1ccc(NC(=O)c2ccccc2[N+](=O)[O-])cc1`, the inhibition is -5.35%. For `Cc1c(C(=O)NCCCn2ccnc2)oc2ccccc12`, the inhibition was 3%. To `CCc1ccc(/C=N/NC(=O)c2cc(C)on2)s1` belongs 4.86%; to `CC(C)CCNC(=O)CCSCCC(=O)NCCC(C)C`, -5.9%; to `COc1c(C)cc(C(=O)C2CCCN(Cc3ccccn3)C2)cc1C` (stereo unspecified), 52.1%.

Take `Cc1cccc(CN2CCCC(C(=O)c3ccc4c(c3)OCO4)C2)n1` (stereo unspecified): the inhibition is 9.77%. For `COc1ccc(C(=O)C2CCCN(Cc3cnc(C)s3)C2)cc1OC` (stereo unspecified), the inhibition was -7.69%.

With `COc1cccc(C(=O)C2CCCN(Cc3cccc(C)n3)C2)c1` (stereo unspecified), the inhibition is 6.54%. For `COc1ccc(C(=O)C2CCCN(Cc3cccc(C)n3)C2)c(OC)c1` (stereo unspecified) the value was -9.04%; for `COc1ccc(C(=O)C2CCCN(Cc3cnc(C)s3)C2)c(OC)c1` (stereo unspecified), 1.52%.
